Source: PMC4336329 (PLoS ONE, 2015)
The campaign covered roughly 310,000 compounds. About 2,200 (0.71%) showed an effect of 50% or more. Effects have a minus sign here. The entries come from a sample that favours strong results as a whole.

Biological target: human ether-à-go-go-related gene (hERG) potassium channel (human, UniProt Q12809)
Experiment: primary screen, population patch clamp on CHO cells stably expressing hERG; higher = less effect of the substance
Protocol: Briefly, Chinese hamster ovary (CHO) cells stably expressing the hERG channel were dislodged from tissue culture flasks and dispensed into PPC plates. […] During the recording, background leak currents were estimated by a 100 ms step to -80 mV from an initial holding potential of -70 mV and subtracted from the subsequent current measurement. The campaign was conducted in two phases using slight differences in recording protocol. In the first phase, the initial voltage pulse used a 100 ms step to -30 mV from a holding potential of -70 mV, a 2 s conditioning step to +25 mV, and a 2 s test step to -30 mV. During the second phase of the screen, the potential during the conditioning step was raised to +45 mV. In both phases of the campaign, a secondary voltage pulse was applied using the same parameters as the second phase initial pulse. The initial and secondary pulses were applied in the absence of compound, and upon application of 1 μM and 10 μM test concentrations. Small molecule effects on hERG current density were quantified by […].

Sequence of human ether-à-go-go-related gene (hERG) potassium channel (Q12809 whole entry, looked up): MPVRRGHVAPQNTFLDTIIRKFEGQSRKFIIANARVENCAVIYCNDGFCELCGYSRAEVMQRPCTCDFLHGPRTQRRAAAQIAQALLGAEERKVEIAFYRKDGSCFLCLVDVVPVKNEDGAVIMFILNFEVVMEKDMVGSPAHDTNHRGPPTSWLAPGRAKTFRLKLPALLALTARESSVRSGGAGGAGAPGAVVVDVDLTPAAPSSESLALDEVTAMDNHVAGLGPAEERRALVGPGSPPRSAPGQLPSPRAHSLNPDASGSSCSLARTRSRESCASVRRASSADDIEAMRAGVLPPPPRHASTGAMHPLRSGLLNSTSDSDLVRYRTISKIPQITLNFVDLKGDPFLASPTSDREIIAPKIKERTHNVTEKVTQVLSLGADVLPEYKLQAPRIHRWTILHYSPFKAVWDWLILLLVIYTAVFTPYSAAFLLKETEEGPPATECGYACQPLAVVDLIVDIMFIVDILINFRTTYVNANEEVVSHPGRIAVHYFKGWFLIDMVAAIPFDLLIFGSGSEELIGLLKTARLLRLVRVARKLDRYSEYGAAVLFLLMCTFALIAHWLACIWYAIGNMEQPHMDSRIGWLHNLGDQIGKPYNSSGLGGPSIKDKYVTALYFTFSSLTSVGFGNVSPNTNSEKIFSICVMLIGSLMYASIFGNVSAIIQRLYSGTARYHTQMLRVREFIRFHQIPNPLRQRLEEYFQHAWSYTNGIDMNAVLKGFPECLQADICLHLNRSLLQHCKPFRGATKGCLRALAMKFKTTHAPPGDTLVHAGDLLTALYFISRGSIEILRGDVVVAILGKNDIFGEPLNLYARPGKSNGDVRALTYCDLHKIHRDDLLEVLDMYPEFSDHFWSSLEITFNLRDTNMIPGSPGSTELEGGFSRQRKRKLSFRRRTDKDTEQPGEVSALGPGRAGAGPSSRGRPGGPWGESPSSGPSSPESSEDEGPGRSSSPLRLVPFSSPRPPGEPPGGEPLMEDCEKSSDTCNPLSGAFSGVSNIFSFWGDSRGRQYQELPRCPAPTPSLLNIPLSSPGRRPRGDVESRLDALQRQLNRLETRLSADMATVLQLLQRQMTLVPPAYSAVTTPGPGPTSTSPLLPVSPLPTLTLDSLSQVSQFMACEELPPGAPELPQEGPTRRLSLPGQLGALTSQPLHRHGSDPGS

| SMILES | hERG current change (%, negative = inhibition) at 1uM |
| --- | --- |
| CC1(C)CC(=O)c2cc(OCC(=O)NCCCN3CCN(c4ccccc4F)CC3)ccc2O1 | -26% |
| Cc1ccc2c(CN3CCOCC3)cc(=O)oc2c1 | -6.01% |
| CCCCN(C(=O)c1ccc(C)c(S(=O)(=O)N2CCOCC2)c1)c1c(N)n(CCCC)c(=O)[nH]c1=O | 5.43% |
| CN(CC1CCCN(CCc2ccc(Cl)cc2)C1)C(=O)c1ccoc1 (centres unmarked) | -85.3% |
| COc1ccc(-c2csc(N(CCCN(C)C)C(=O)c3cccs3)n2)cc1.Cl | -51.6% |
| CCOC(=O)C1CCCN(c2c(N3CCN(c4cccc(Cl)c4)CC3)c(=O)c2=O)C1 (centres unmarked) | -54.1% |
| Cc1ccccc1NC(=O)/C(=C\c1cccs1)NC(=O)c1ccco1 | -3.3% |
| O=C(NCc1ccccc1)C(=O)NCC1OCCN1C(=O)c1cccs1 (centres unmarked) | -54.6% |
| COC(=O)C1=C(c2cc3ccccc3s2)C[C@@H]2CC[C@H]1N2C(=O)NCCCOC(C)C | 2.84% |
| COc1cccc(Nc2cc(C)nc3ccccc23)c1 | -65.2% |
| COc1ccc(NC(=O)COc2cccnc2[N+](=O)[O-])cc1OC | 15.8% |
| COCCn1nnnc1C(c1ccccc1OC)N1CCN(c2ccccc2)CC1.Cl (centres unmarked) | 6.17% |
| O=C(NN1C(=O)c2ccccc2NC1c1ccco1)c1ccc(Br)cc1 (centres unmarked) | -50.4% |
| Cc1ccc(NC(=S)NCCc2ccc(Cl)cc2)c(C)c1 | 12.4% |
| C#CCn1c(=NC(=O)c2ccccc2[N+](=O)[O-])sc2cc(S(C)(=O)=O)ccc21 | 13.3% |
| CCOC(=O)c1ccccc1NC(=O)[C@@H]1CCCN1C(=O)OC(C)(C)C | 3.14% |
| O=C(Oc1ccc2c(c1)CCC2)N1CCOCC1 | 11.3% |
| CSc1nc(NCc2ccco2)c2c3c(sc2n1)CN(C)CC3 | -38.8% |
| O=C(Cn1nc(C(F)F)cc1C1CC1)NCCC1=CCCCC1 | 9.48% |
| Cc1c(N=C2NC(=O)/C(=C/c3cccc([N+](=O)[O-])c3)S2)c(=O)n(-c2ccccc2)n1C | 12.1% |
| COc1ccc(-n2c(O)c(/C=C3\C=Nc4ccc(Br)cc43)c(=O)[nH]c2=O)cc1 | 12% |
| CCOC(=O)c1sc(NC(=O)CCN2CCCCCC2)c(C(=O)OCC)c1C | 10.6% |
| CCOC(=O)C1CCN(C(=O)c2sccc2Cl)CC1 | 12.5% |
| c1ccc2c(Nc3ccc4c(c3)OCCO4)c3c(nc2c1)CCCC3 | -83.5% |

| SMILES | hERG current change (%, negative = inhibition) at 1uM |
| --- | --- |
| OCC1(CCOc2ccccc2)CCN(Cc2ccc3c(c2)OCCO3)CC1 | -31.2% |
| O=C1C=C(NCC2CCCO2)C2(CCCCC2)O1 (centres unmarked) | 15.6% |
| CCCCN1C(=O)C(=O)N(CC(=O)NC2CCCc3ccccc32)C1=O (centres unmarked) | 8.35% |
| Cl.OC(CN1C2=NCCCN2c2ccccc21)c1ccc(Br)cc1 (centres unmarked) | -86.2% |
| c1ccc(CCC2CCCCN2Cc2cn[nH]c2-c2cc3ccccc3o2)nc1 (centres unmarked) | -67% |
| CCOc1ccc(CN2CCN(Cc3ccsc3)C(CCO)C2)cc1CO (centres unmarked) | -17.3% |
| COCCCn1c(=O)/c(=C\c2ccccc2OC(F)F)s/c1=C(/C#N)C(=O)N1CCOCC1 | 9.19% |
| COc1ccccc1NC(=O)/C=C1\SCC(=O)N1C | 2.4% |
| COc1ccc(N2CCN(CCCNC(=O)CN3CCN(Cc4ccccc4C)C3=O)CC2)cc1 | -16.7% |
| COc1ccc(N/C(N)=N/c2nc(C)cc(C)n2)c(OC)c1 | -2.86% |
| Cn1c(CSCc2ccc(Cl)c(Cl)c2)nnc1SCC(=O)Nc1nccs1 | 2.81% |
| COc1ccc(C(=O)Nc2ccccc2NC(=O)c2ccco2)cc1OC | -9.39% |
| O=C(CN1CCN(C(=O)N2CCCCC2)CC1)Nc1ccc(F)cc1 | -76.5% |
| Cc1ccc(-n2nnnc2SCC(=O)Nc2ccccc2-c2ccccc2)cc1C | 2.73% |
| O=C(CN1CCCC1)Nc1ccc(OCc2ccccc2)cc1 | 8% |
| COc1ccc(NC(=O)CSc2nnc(Cn3c(=O)sc4ccccc43)n2C)c(OC)c1 | -2.58% |
| COCCn1c(=N)c(S(=O)(=O)c2ccc(Br)cc2)cc2c(=O)n3ccccc3nc21 | 9.15% |
| O=C(CCC1CCCCC1)NCCN1C2=NC[C@@H](Cc3ccccc3)N2C[C@H]1Cc1ccc(O)cc1 | -0.771% |
| Cc1oc(CN2CCOCC2)cc1C(=O)O | 7.66% |
| CCOC(=O)N1CCN(Cc2nc(N)nc(Nc3ccc(Cl)cc3)n2)CC1 | -22.7% |
| COc1cccc(/C=C2\SC(N)=NC2=O)c1OS(=O)(=O)c1ccccc1 | 2.6% |
| O=C(CSc1nc2ccccc2c(=O)n1Cc1ccco1)NCCN1C(=O)CSC1=O | -56% |
| Cc1sc2ncnc(NC3CCN(Cc4ccccc4)CC3)c2c1C | -56.9% |
| COc1ccc(C2c3ccc4ccccc4c3Oc3ncn(CCN(C)C)c(=N)c32)cc1 (centres unmarked) | -40.1% |

| SMILES | hERG current change (%, negative = inhibition) at 1uM |
| --- | --- |
| CC1(C)C([N+](=O)[O-])C(c2ccc(O)cc2)NC(c2ccc(O)cc2)C1[N+](=O)[O-] (centres unmarked) | 10.3% |
| OCC1(CCOc2ccccc2)CCN(Cc2cccn2-c2ncccn2)CC1 | -82.4% |
| O=C(NC1CC1)c1ccc(F)cc1Cl | 14.2% |
| O=[N+]([O-])c1ccc(OCC(O)CN(C2CCCCC2)C2CCCCC2)cc1 (centres unmarked) | -80.4% |
| COCCN(CC1CCCN(C2Cc3ccccc3C2)C1)C(=O)CCSC (centres unmarked) | -4.27% |
| COc1ccc(NC(=S)N2CCC(c3nc4ccc(Cl)cc4[nH]3)CC2)c(OC)c1 | 1.15% |
| COc1cc(Cl)ccc1OCc1cc(C(=O)N(C)CC2CCCCO2)no1 (centres unmarked) | 2.24% |
| CCCOC(=O)c1ccc(NS(=O)(=O)c2cccs2)cc1 | 8.05% |
| CCN(CC(=O)N1CCOCC1)S(=O)(=O)c1ccccc1 | 12.4% |
| Cc1ccc(/C=C2/C(=O)NC(=O)N(C)C2=O)cc1 | 7.48% |
| O=C(c1cc([N+](=O)[O-])ccc1N1CCCCC1)N1CCCCC1 | -6.51% |
| N#Cc1cc2c(=O)n3ccccc3nc2n(Cc2cccnc2)c1=O | 2.54% |
| Br.COC(=O)c1ccc(OCCN2C3=NCCN3c3ccccc32)cc1 | -56.5% |
| CC(Sc1nc(-c2ccccc2)cc(C(F)(F)F)n1)C(=O)NCc1ccco1 (centres unmarked) | 4.96% |
| CCOC(=O)c1c(C)n(CC(O)c2ccccc2)c2ccc(O)cc12 (centres unmarked) | 13.6% |
| CC(=O)NC(CC(=O)OCc1ccc([N+](=O)[O-])cc1)c1ccccc1 (centres unmarked) | -27% |
| COc1cc2c(cc1OC)CN(CC(=O)Nc1ccc3c(c1)OCO3)CC2 | 14.5% |
| NC(=O)C1CCN(CC(=O)Nc2ccccc2C(=O)NC2CC2)CC1 | 10.7% |
| CC(=O)N1CCN(c2ccc([N+](=O)[O-])cc2)CC1 | -26% |
| Cc1cccc(NC(=O)c2cc([N+](=O)[O-])ccc2N2CCN(C)CC2)c1 | -41.2% |
| CCN(CC)c1ccc(/C=N/N2CCN(Cc3ccccc3)CC2)c(O)c1 | -0.743% |
| CCc1nn(CC(=O)NCCCN(C)C2CCCCC2)c(=O)c2cc3occc3n12 | 2.42% |
| Cc1ccc(S(=O)(=O)N2CCCCC2)cc1NC(=O)COC(=O)Cc1c(F)cccc1Cl | 14.5% |
| CCCc1nc2c(o1)CC(CC(C)SCC)CC2=O (centres unmarked) | -11.3% |

| SMILES | hERG current change (%, negative = inhibition) at 1uM |
| --- | --- |
| Cc1ccc(N2CC(C(=O)N3CCC4(CC3)CC(=O)c3ccccc3O4)CC2=O)cc1C (centres unmarked) | -6.22% |
| Cn1c(=O)c(C(=O)CN2CCCCC2)c(N)n(Cc2ccccc2)c1=O | 6.17% |
| CCOc1ccc(C(=O)CCC(=O)N2CCC(C(=O)OC)CC2)cc1 | 10.1% |
| CCOC(=O)C1(Cc2ccc(Cl)cc2)CCN(Cc2nccn2CC)CC1 | -57% |
| COc1ccc(CCn2c(=N)c(C(=O)NCC3CCCO3)cc3c(=O)n4cccc(C)c4nc32)cc1 (centres unmarked) | -88.1% |
| O=C(NCCNc1ccccc1[N+](=O)[O-])c1cc(F)c(F)cc1Cl | -2.68% |
| O=C(Oc1ccc(C(=S)N2CCCCC2)cc1)c1ccccc1 | 7.88% |
| COc1cccc(NC(=O)CN2CCN(S(=O)(=O)c3ccc(F)cc3)CC2)c1 | 4.16% |
| CC(C)(C)NC(=O)C(c1ccco1)N(Cc1ccc(F)cc1)C(=O)c1snc(C(N)=O)c1N (centres unmarked) | -6.09% |
| O=C(NCC(c1ccco1)N1CCc2ccccc2C1)c1ccc([N+](=O)[O-])cc1 (centres unmarked) | -7.15% |
| CC(C)(C)OC(=O)N[C@@H](Cc1ccccc1)c1nnc(S(=O)(=O)Cc2ccccc2)o1 | 5.19% |
| CCOC(=O)c1nnn(-c2nonc2N)c1-c1ccc(F)cc1 | 13.5% |
| N#Cc1ccc(OCC(O)CN2CCN(C(c3ccccc3)c3ccccc3)CC2)cc1 (centres unmarked) | -69.5% |
| Nc1c2c(nc3ccn(Cc4ccccc4)c(=O)c13)CCC2 | -59% |
| N=c1c(C(=O)NCC2CCCO2)cc2c(=O)n3ccccc3nc2n1Cc1ccccc1Cl (centres unmarked) | -46.8% |
| Cc1ccc(Cl)cc1N1CCN(C(=O)Cc2c(C(=O)O)[nH]c3ccc(Cl)cc23)CC1 | 22.4% |
| Oc1cnn(-c2ccccc2)c1 | 5.96% |
| Cc1ccc(-n2c(SCC(=O)NCC3CCCO3)nc3c(c2=O)SCC3)cc1 (centres unmarked) | 2.53% |
| CCN1CCN(c2ccc([N+](=O)[O-])cc2C#N)CC1 | -49.8% |
| CCOC(=O)N1CCN(C(=O)c2sc3nc(-c4ccc(F)cc4)cn3c2C)CC1 | -22.3% |
| O=C(CCN1CCCCC1)c1ccc2c(c1)OCO2 | 10.3% |
| CCn1nc(C)c(/C=N/NC(=O)CSc2ccccn2)c1C | 10.3% |
| Cc1cccc(-n2c(SCC(=O)NC3CCCC3)nnc2-c2ccoc2C)c1 | -68.6% |
